DTT redox prof – compounds producing H2O2 with reducing agent – biochemical, NIH compound library profiling, artefact control for MLSCN library redox annotation, primary screen | actives 0.03% (n = 200,000) | DTT-dependent redox cycling H2O2, phenol red/HRP absorbance; 100% = 100 µM peroxide control, 0% = buffer | AID 878, 2007 | activation, % at 10 µM;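 active = activation of at least 50% relative to the plate's high and low controls in the primary single-dose screen; inactive = activation below 50%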;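 note: compound incubated with DTT at 0.8 mM final as the reducing agent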
p97 inhibitor – inhibitors of human p97 ATPase, primary screen, biochemical; Transitional endoplasmic reticulum ATPase (Homo sapiens), P55072; AID 1481, 2009; inhibition, % at 8 µM; actives 0.42% (n = 220,000); recombinant p97 ATPase, Kinase-Glo ATP luminescence, 3 h; in the data active = inhibition above about 15%
S1P4 ag – S1P4 receptor agonists, primary screen, cell-based; actives 0.35% (n = 220,000); activation, % at 4.98 µM; AID 1509, 2009; S1P4-expressing cell line, agonist reporter assay; Sphingosine 1-phosphate receptor 4 (Homo sapiens), O95977; in the data active = activation above about 11%
Target sequence (O95977 whole entry, looked up): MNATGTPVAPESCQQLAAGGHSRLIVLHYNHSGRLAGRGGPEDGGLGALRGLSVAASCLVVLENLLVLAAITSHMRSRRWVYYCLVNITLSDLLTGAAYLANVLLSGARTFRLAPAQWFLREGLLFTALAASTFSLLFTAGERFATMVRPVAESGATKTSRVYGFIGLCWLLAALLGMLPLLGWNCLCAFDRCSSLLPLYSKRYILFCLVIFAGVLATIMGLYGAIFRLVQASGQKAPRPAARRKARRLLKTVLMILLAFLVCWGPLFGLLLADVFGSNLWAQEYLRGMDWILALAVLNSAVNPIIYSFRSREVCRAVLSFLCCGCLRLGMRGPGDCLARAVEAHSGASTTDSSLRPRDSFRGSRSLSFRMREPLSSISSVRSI
S1P4 antagonist – S1P4 receptor antagonists, primary screen, cell-based. Sphingosine 1-phosphate receptor 4 (Homo sapiens), O95977. S1P4-expressing cells, antagonist mode, reporter read-out. inhibition, % at 4.98 µM. actives 0.26% (n = 220,000); in the data active = inhibition above about 29%
S1P3 antag – S1P3 receptor antagonists, primary screen, cell-based; actives 0.27% (n = 170,000); Sphingosine 1-phosphate receptor 3 (Homo sapiens), Q99500; inhibition, % at 4.98 µM; CHO S1P3 NFAT-BLA reporter, FRET fluorescence, antagonist mode;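 active = inhibition above the plate cutoff, the mean inhibition of test wells on that plate plus 3 SD, cut at about 28% in these data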;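 note: cells challenged with S1P at its EC80 of 0.8 µM; blue over green emission ratio from cleaved BLA substrate after 4 h stimulation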
UBC9 SUMO inh – inhibitors of in vitro SUMOylation cascade, primary screen, biochemical, HTRF, uHTS; SUMO-conjugating enzyme UBC9 (Homo sapiens), P63279; HTRF SUMOylation assay, SAE1/SAE2 + UBC9; inhibition, % at 35 µM; actives 0.36% (n = 290,000); AID 2006, 2009; in the data active = inhibition above about 50%, passing the limit was not always enough
Target sequence (P63279 whole entry, looked up): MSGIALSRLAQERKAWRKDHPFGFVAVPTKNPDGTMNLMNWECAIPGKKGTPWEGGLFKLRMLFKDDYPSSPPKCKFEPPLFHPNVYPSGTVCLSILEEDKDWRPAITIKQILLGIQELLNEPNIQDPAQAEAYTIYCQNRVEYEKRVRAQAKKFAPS
S1P4 agonist cf – S1P4 receptor agonists, retest, confirmation, cell-based, high throughput; shares compounds with S1P4 ag; S1P4 agonist cell-based reporter assay; activation, % at 4.98 µM; actives 7% (n = 740); AID 1523, 2009; in the data active = activation above about 12%
S1P1 ag – S1P1 receptor agonists, human, counter-screen for S1P4 agonist project, cell-based; shares compounds with S1P4 ag; S1P1 agonist cell-based assay, activation; activation, % at 4.98 µM; actives 4% (n = 740); AID 1563, 2009; in the data active = activation above about 21%
Hits are given with their value; - = inactive; . = no result given. Hits are enriched below; roughly 1.1% of the tested compounds scored in any of these assays.

SMILES	DTT redox prof	p97 inhibitor	S1P4 ag	S1P4 antagonist	S1P3 antag	UBC9 SUMO inh	S1P4 agonist cf	S1P1 ag
COc1ccc(CCC(=O)N2CCCSC2=Nc2ccc(C(C)=O)cc2)cc1	-	-	23	-	-	-	-	-
CCOC(=O)c1c(NC(C)=O)sc2c(O)c(Br)cc(Br)c12	-	-	62	-	-	-	-	-
CN(c1cccc(Cl)c1)S(=O)(=O)c1cccc(C(=O)Nc2nc3ccccc3[nH]2)c1	-	-	-	-	-	-	.	.
CC(C)c1cc(C(=O)OCC(=O)NC(=O)NCc2ccco2)c(O)c(C(C)C)c1	-	-	44	-	-	-	36	-
COc1ccc(Cl)cc1C(=O)Nn1cnc2ccccc2c1=O	-	-	137	-	-	-	-	-
Cc1nc2cc(NC(=O)c3ccc(S(=O)(=O)N(C)c4ccccc4)cc3)ccc2o1	.	.	.	.	.	-	.	.
COCCCNC(=O)c1ccc(Cn2c(=O)[nH]c3ccccc3c2=O)cc1	-	-	12	-	-	-	-	-
Cc1cc(OC(=O)c2ccc(Cl)cc2Cl)c([N+](=O)[O-])c(=O)[nH]1	.	.	.	.	.	-	.	.
O=C(N/N=C/c1ccc[nH]1)c1ccc([N+](=O)[O-])cc1	-	-	-	-	-	-	.	.
Cc1ccc(C2Nc3ccccc3-c3nc4ccccc4n32)o1 (configuration not stated)	-	-	12	-	.	-	-	-
CCCCOc1ccc(C(=O)N/C(=C/C=C/c2ccccc2)C(=O)NCCCO)cc1	-	-	13	-	-	-	-	-
Cc1cc(OC(C)C(=O)NCCCN2CCOCC2)ccc1Cl (configuration not stated)	.	.	.	.	.	-	.	.
O=C(CCSc1ccccc1)NCc1cccnc1	-	-	11	-	-	-	-	-
O=C(Cn1c(Cc2ccccc2)nc2ccccc21)NCc1ccc2c(c1)OCO2	-	-	22	-	-	-	-	-
CCCN1CCc2c(sc3nc(SC)n(-c4ccccc4)c(=O)c23)C1	.	.	.	.	.	-	.	.
Cc1oc2c(c(=O)c1C)C(=O)CC(c1ccccc1)C2 (configuration not stated)	-	-	-	-	-	-	.	.
Cc1ccc(-n2c(SCC(=O)N3CC(=O)Nc4ccccc43)nc3ccccc3c2=O)cc1	-	-	27	-	-	-	-	-
CCOCCCn1c(=NC(C)=O)c(C#N)cc2c(=O)n3ccccc3nc21	.	-	25	-	-	-	-	-
O=C(O/N=C1\CCS(=O)(=O)c2sccc21)c1c(F)cccc1F	-	-	33	-	-	-	-	-
Cc1ccc2oc3c(c(=O)c2c1)C(c1cccc(O)c1)N(c1ccccn1)C3=O (configuration not stated)	-	-	-	-	-	-	.	.
CCOC(=O)Cc1csc(NC(=O)CSc2nc(N)c3c(C)c(C)sc3n2)n1	-	-	24	-	.	-	-	-
Cc1cc(C)c(S(=O)(=O)NCCc2ccccc2)c(C)c1	-	-	21	-	-	-	-	-
Cc1c(N2C(=O)c3ccc(Br)cc3C2=O)c(=O)n(-c2ccccc2)n1C	-	-	-	-	.	-	.	.
CCCCN1C(=O)N(c2ccccc2Cl)C(C)(O)CC1(C)C (configuration not stated)	.	.	.	.	.	-	.	.
CCOC(=O)c1cn(CC)c2cc(N3CCOCC3)c(F)cc2c1=O	-	-	14	-	-	-	-	-
SMILES	DTT redox prof	p97 inhibitor	S1P4 ag	S1P4 antagonist	S1P3 antag	UBC9 SUMO inh	S1P4 agonist cf	S1P1 ag
C=CCN1C(=O)CS/C1=N\S(=O)(=O)c1ccc(Cl)cc1	-	-	11	-	-	-	-	-
Cc1cccc(N=c2oc3cc(O)ccc3cc2C(N)=O)c1	-	-	48	-	-	-	-	-
CCOc1ncccc1C(=O)NC(C)CCc1ccccc1 (configuration not stated)	.	.	.	.	.	-	.	.
CC(Cc1cccs1)NC(=O)Nc1ccc(Cl)c(Cl)c1 (configuration not stated)	-	-	-	-	.	-	.	.
C/C(CC1CC(COCC(C)C)OC1=O)=N\NC(N)=S (configuration not stated)	-	-	13	-	-	-	-	-
Cc1ccc(/C=N/NC(=O)c2nnn(-c3nonc3N)c2-c2ccc3c(c2)OCO3)s1	.	.	.	.	.	-	.	.
COc1cc(C(F)(F)F)c(C(=O)N(C)Cc2ccc(Cl)c(Cl)c2)cn1	.	-	15	-	-	-	-	-
CCC(=O)N/C(N)=N/c1nc(C)c2cc(C)c(C)cc2n1	.	-	12	-	-	-	-	-
CCC(C)[C@H](NC(=O)OC(C)(C)C)C(=O)N/N=C/c1ccc2cc(OC)ccc2n1 (some centres not stated)	-	-	90	-	-	-	-	-
COc1ccc2cc(C(N)=O)c(=Nc3ccc(C)cc3)oc2c1	-	-	-	-	-	-	.	.
CCOc1ccc(C(=O)NCC(c2cccs2)N(C)C)cc1 (configuration not stated)	-	-	15	-	-	-	-	-
Cc1ccc(OCCOc2ccc(Cl)cc2Cl)c([N+](=O)[O-])n1	-	-	102	-	-	-	80	-
Cc1ccc(/C=N/NC(=O)c2cccnc2)s1	.	-	13	-	-	-	-	-
COc1ccc(NC(=O)/C=C/c2cc(Br)ccc2OC)cc1	-	-	-	-	.	-	.	.
CCOC(=O)/C=c1\s/c(=C(\C#N)C(=O)OCC)n(-c2ccccc2)c1=O	-	-	160	-	.	-	-	-
CC(=O)N(CCCN(C)C)Cc1ccccn1	.	-	20	-	-	-	-	-
Cc1cccc(C)c1-n1c(SCC(=O)N2CC(=O)Nc3ccccc32)nc2ccccc2c1=O	-	-	-	-	-	-	.	.
O=c1[nH]cnc2c1ncn2[C@@H]1C[C@@H](O)[C@H](CO)O1	.	.	.	.	.	-	.	.
COc1ccc(CCNC(=O)c2c(O)c3ccccc3[nH]c2=O)cc1OC	.	.	.	.	.	-	.	.
O=C1C(Nc2ccccc2)=C(N2CCCCC2)C(=O)c2ccccc21	-	-	-	-	.	-	.	.
CCCCn1c(SCC(=O)Nc2cc(C(F)(F)F)cc(C(F)(F)F)c2)nnc1C(CC)N(C)C (configuration not stated)	-	-	-	-	-	-	.	.
COc1ccc(CNC(=O)C(c2ccco2)N(C(=O)c2ccccn2)c2ccccc2)cc1 (configuration not stated)	-	-	-	-	-	-	.	.
CCOC(=O)c1cc2c(=O)n3ccccc3nc2n(CCCOC)c1=NC(=O)C(C)(C)C	-	-	16	-	.	-	-	-

Compound activity from PubChem.
